According to PubChem BioAssay (Tox21):
“And” between values parts separate entries of the source, which are not always exact repeats. Identical values can stand only once. Results filed as inconclusive are left out. Where a call stands in place of a potency, no number is given. A structure can be active in one record and inactive in another. The source made the active and inactive calls. Unless noted, calls follow the shape of the dose curve; as a rule, active = well fitted curve in the direction sought with a large enough effect in the repeat runs; inconclusive = weak or mixed curves; inactive = no such curve, though single readings can be large; an effect the other way counts as inactive or inconclusive.

Columns and labels:
[1] = qHTS assay to identify small molecule agonists of H2AX - cell viability counter screen (AID 1224847; calls by dose curve; also: top concentration of the series differs between compounds; nearly all actives have a fitted effect of over 30% in size); details: CHO-K1 viability, CellTiter-Glo luminescence, 3 h; series mostly up to 154 µM
Outline: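 We seed wild-type CHO-K1 cells overnight, treat them for 3 hr at 37C with compounds in 15-concentration series, and quantify remaining viability by CellTiter-Glo luminescence.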

[2] = qHTS RealTime-Glo MT Cell Viability Assay in HepG2 cells - 24 hour (AID 1224867); details: RealTime-Glo luminescence; series mostly up to 76.8 µM; also: nearly all actives have a fitted effect of over 50% in size
Outline: (§1)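 Luminescence read-out: viable HepG2 cells reduce a prosubstrate to a NanoLuc substrate, giving a signal proportional to live cell number. Reads taken at 0, 8, 16, 24, 32 and 40 h of compound exposure at 37 C.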

[3] = A CellTox Green Cytotoxicity Assay to monitor cytotoxicity in HEK293 cells - 0 hour (AID 1224869); details: CellTox Green fluorescence; series mostly up to 76.8 µM; also: nearly all actives have a fitted effect of over 50% in size
Outline: (§2)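 Cytotoxicity was tracked continuously in HEK293 cells by a DNA-binding dye excluded from viable cells. Compounds were transferred in DMSO 5 h after seeding; fluorescence was recorded at intervals up to 40 h.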

[4] = qHTS RealTime-Glo MT Cell Viability Assay in HepG2 cells - 40 hour (AID 1224870); details: RealTime-Glo luminescence; series mostly up to 76.8 µM; also: nearly all actives have a fitted effect of over 50% in size
Outline: (§3)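 HepG2 cells mixed with RealTime-Glo MT reagents (NanoLuc plus cell-permeant prosubstrate) were seeded at 600 cells/well, incubated 5 h at 37 C/5% CO2, then pinned with compounds in DMSO; nonlytic luminescence tracked viability during 40 h treatment.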

[5] = A CellTox Green Cytotoxicity Assay to monitor cytotoxicity in HEK293 cells - 40 hour (AID 1224871); details: CellTox Green fluorescence; series mostly up to 76.8 µM; also: nearly all actives have a fitted effect of over 45% in size; also: potency is read from the fitted curve at half-maximal effect
Outline: as §2

[6] = qHTS RealTime-Glo MT Cell Viability Assay in HEK293 cells - 16 hour (AID 1224872); details: RealTime-Glo luminescence; series mostly up to 76.8 µM; also: top concentration of the series differs between compounds; nearly all actives have a fitted effect of over 50% in size
Outline: (§4)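 Nonlytic real-time viability readout: viable cells convert prosubstrate to NanoLuc substrate, giving luminescence proportional to live cell number. HEK293, 600 cells/well, compound added after 5 h, continuous culture at 37 C.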

[7] = qHTS RealTime-Glo MT Cell Viability Assay in HEK293 cells - 40 hour (AID 1224874); details: RealTime-Glo luminescence; max response: stronger effect = lower value; also: nearly all actives have a fitted effect of over 50% in size
Outline: (§5)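 Nonlytic bioluminescent viability monitoring. HEK293 at 600 cells/well with reagent; 5 h settle; compound transfer by pintool; plates held at 37 C and read at set time points.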

[8] = A CellTox Green Cytotoxicity Assay to monitor cytotoxicity in HEK293 cells - 24 hour (AID 1224875); details: CellTox Green fluorescence; series mostly up to 76.8 µM; also: nearly all actives have a fitted effect of over 45% in size
Outline: as §2

[9] = A CellTox Green Cytotoxicity Assay to monitor cytotoxicity in HepG2 cells - 16 hour (AID 1224876); details: CellTox Green fluorescence; series mostly up to 76.8 µM; also: nearly all actives have a fitted effect of over 45% in size
Outline: (§6)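 Real-time, homogeneous cytotoxicity readout: dead-cell DNA staining by CellTox Green in HepG2 monolayers, fluorescence measured at timed intervals up to 40 h of continuous compound exposure.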

[10] = qHTS RealTime-Glo MT Cell Viability Assay in HepG2 cells - 32 hour (AID 1224877); details: RealTime-Glo luminescence; series mostly up to 76.8 µM; also: nearly all actives have a fitted effect of over 55% in size
Outline: as §1

[11] = A CellTox Green Cytotoxicity Assay to monitor cytotoxicity in HepG2 cells - 24 hour (AID 1224878); details: CellTox Green fluorescence; series mostly up to 76.8 µM; also: nearly all actives have a fitted effect of over 45% in size
Outline: as §6

[12] = A CellTox Green Cytotoxicity Assay to monitor cytotoxicity in HepG2 cells - 40 hour (AID 1224879); details: CellTox Green fluorescence; series mostly up to 76.8 µM; also: nearly all actives have a fitted effect of over 40% in size
Outline: as §6

[13] = qHTS RealTime-Glo MT Cell Viability Assay in HEK293 cells - 0 hour (AID 1224880); details: RealTime-Glo luminescence; series mostly up to 76.8 µM
Outline: as §5

[14] = A CellTox Green Cytotoxicity Assay to monitor cytotoxicity in HEK293 cells - 32 hour (AID 1224881); details: CellTox Green fluorescence; series mostly up to 76.8 µM; also: nearly all actives have a fitted effect of over 40% in size
Outline: as §2

[15] = A CellTox Green Cytotoxicity Assay to monitor cytotoxicity in HepG2 cells - 0 hour (AID 1224882); details: CellTox Green fluorescence; series mostly up to 76.8 µM; also: nearly all actives have a fitted effect of over 35% in size
Outline: as §6

[16] = A CellTox Green Cytotoxicity Assay to monitor cytotoxicity in HepG2 cells - 32 hour (AID 1224883); details: CellTox Green fluorescence; series mostly up to 76.8 µM; also: nearly all actives have a fitted effect of over 50% in size
Outline: as §6

[17] = qHTS RealTime-Glo MT Cell Viability Assay in HEK293 cells - 32 hour (AID 1224868); details: RealTime-Glo luminescence; series mostly up to 76.8 µM
Outline: as §4

[18] = qHTS RealTime-Glo MT Cell Viability Assay in HepG2 cells - 8 hour (AID 1224873); details: RealTime-Glo luminescence; series mostly up to 76.8 µM; also: nearly all actives have a fitted effect of over 55% in size
Outline: as §3

SMILES | Potency [1] | outcome [2] | outcome [3] | outcome [4] | Potency [5] | Potency [6] | max response [7] | Potency [8] | Potency [9] | outcome [10] | Potency [11] | Potency [12] | Potency [13] | Potency [14] | outcome [15] | Potency [16] | Potency [17] | outcome [18] | activity change, negative = cytotoxic [17] | activity change, negative = cytotoxicity [6]
C/C=C1/CC2C=CC1C2 (stereo not given) | inactive | inactive | inactive | inactive | inactive | inactive | 4% (inactive) and 6.36% (inactive) | inactive | inactive | inactive | inactive | inactive | inactive | inactive | inactive | inactive | – | – | – | –
CCc1ccc(CCOc2ccc(CC3SC(=O)NC3=O)cc2)nc1 (stereo not given) | inactive | inactive | inactive | inactive | inactive | – | -19% (inactive) | – | inactive | inactive | inactive | inactive | inactive | inactive | inactive | inactive | inactive | inactive | – | –
CC1=CCC2CC1C2(C)C (stereo not given) | inactive | inactive | inactive | inactive | inactive | – | -11.4% (inactive) and 10.5% (inactive) | – | inactive | inactive | inactive | inactive | inactive | inactive | inactive | inactive | inactive | inactive | – | –
CCCCCC(N)=O | inactive | inactive | inactive | inactive | inactive | inactive | 0.824% (inactive) and 2.09% (inactive) | – | inactive | inactive | inactive | inactive | inactive | inactive | inactive | inactive | – | – | – | –
OCc1cccnc1 | inactive | inactive | inactive | inactive | inactive | inactive | -2.21% (inactive) and -1.61% (inactive) | inactive | inactive | inactive | inactive | inactive | inactive | inactive | inactive | inactive | inactive | inactive | – | –
CC(C)(C)[C@@H](O)[C@@H](Cc1ccc(Cl)cc1)n1cncn1 | inactive | inactive | inactive | inactive | inactive | inactive | – | inactive | inactive | inactive | inactive | inactive | inactive | inactive | inactive | inactive | – | inactive | – | –
CCCCCC/C(C=O)=C\c1ccccc1 | inactive | inactive | inactive | inactive | 44.1 µM (active) and inactive | inactive | -10.1% (inactive) and 0.846% (inactive) | – | inactive | inactive | inactive | inactive | inactive | inactive | inactive | inactive | – | inactive | – | –
NNc1nncc2ccccc12 | inactive | inactive | inactive | inactive | inactive | – | 2.59% (inactive) | inactive | inactive | inactive | inactive | inactive | inactive | inactive | inactive | inactive | – | – | 3.93% [at 15.8 µM] (inactive) | -0.186% [at 15.8 µM] (inactive)
CCCCCCCCCC | inactive | inactive | inactive | inactive | inactive | inactive | 1.13% (inactive) and 22.3% (inactive) | – | inactive | inactive | inactive | inactive | inactive | inactive | inactive | inactive | – | – | – | –
O=C(O)CC(C(=O)O)C(CC(=O)O)C(=O)O (stereo not given) | inactive | inactive | inactive | inactive | inactive | inactive | -2.07% (inactive) and -0.191% (inactive) | inactive | inactive | inactive | inactive | inactive | inactive | inactive | inactive | inactive | – | – | – | –
CC(O)COCC(C)O (stereo not given) | inactive | inactive | inactive | inactive | inactive | – | -1.78% (inactive) and 1.64% (inactive) | inactive | inactive | inactive | inactive | inactive | inactive | inactive | inactive | inactive | inactive | inactive | – | –
CCCCCCCCCCCCCCO | inactive | inactive | inactive | inactive | inactive | inactive | -1.67% (inactive) and 1.72% (inactive) | – | inactive | inactive | inactive | inactive | inactive | inactive | inactive | inactive | inactive | inactive | – | –
c1ccc(OCCOc2ccccc2)cc1 | inactive | inactive | inactive | inactive | inactive | inactive | -0.0252% (inactive) and -0.384% (inactive) | inactive | inactive | inactive | inactive | inactive | inactive | inactive | inactive | inactive | inactive | – | – | –
CC1CCC(C(C)C)C(O)C1 (stereo not given) | inactive | inactive | inactive | inactive | inactive | inactive | -2.01% (inactive) and 1.75% (inactive) | inactive | inactive | inactive | inactive | inactive | inactive | inactive | inactive | inactive | inactive | inactive | – | –
